Among all 360,000 compounds or so, about 1,300 (0.36%) were called active. The full list was thinned out, with actives kept by preference. Values without a mark were called inactive. No stated cut-off is given here; in the data, active means inhibition above about 19%; inactive means the rest.

The assay concerns T-cell receptor (TCR). Kind of assay: inhibitors of human TCR-CD3 interaction, primary screen, biochemical, fluorescence, TAMRA-labeled TCR probe (AID 651800).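 Further: recombinant mutant TCR 2C K166C tagged with TAMRA read by polarization; 0% = receptor in buffer alone and 100% = receptor with positive control.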 The conditions noted are these: at 9.4 µM, active compounds read high.
Broadly, the inhibition is the drop in the measured response relative to a control, in per cent. For the compound `COC(=O)N1Cc2ccnnc2CC1c1ccccc1Br` (stereo not drawn), the inhibition is 12%.
Then `COCCCNC(=S)NNC(=O)C(O)(c1ccccc1)c1ccccc1`, with 24.9% (active); and `NC(=O)c1ncn([C@@H]2O[C@H](C(=O)O)[C@@H](O)[C@H]2O)n1`, with 6.54%; and `COc1ccc(-c2ccc3c(n2)CCCN3S(=O)(=O)c2ccc(C)cc2)cc1`, with -3.11%.
Then `CCCCCCCCN1C(=O)[C@@H](CC(=O)NCc2ccc(C)o2)C[C@@]2(C(=O)OC)C1=C[C@H](C(C)(C)C)O[C@@H]2C`, with 1.15%; and `Nc1[nH]c(C(=O)c2ccc(Br)cc2)c(-c2ccc3c(c2)OCO3)c1C(=O)NCCc1c[nH]c2ccccc12`, with -5.65%; and `COCc1cc(N2CCN(C(=O)OC(C)(C)C)C[C@@H]2C)ccc1N1CCN(Cc2ccccc2)[C@H](C)C1`, with -5.69%.
Then `Cc1ccc(O)c(/C=N/NC(=O)COc2ccc3c(C)cc(=O)oc3c2)c1`, with 35% (active); and `COC(=O)C1=C(C)N(Cc2cccc(C(F)(F)F)c2)C(=NCc2ccccc2)NC1c1ccc(Cl)cc1` (stereo not drawn), with 7.39%; and `O=C(NCc1ccccc1)[C@@H]1CCCN1C(=O)[C@@H](NS(=O)(=O)c1ccc(F)cc1F)C1CCCCC1`, with -7.08%.
Take `CCOc1c(OC)cccc1C(=O)NCC1(c2ccccc2)CCCC1`: the inhibition was -3.45%.
As for `COc1ccc(Cc2nnc(SCC(=O)c3cccc([N+](=O)[O-])c3)n2C)cc1`, the inhibition is 3.33%.
Regarding `CC(C)C[C@H](NC(=O)CC1CCCC1)C(=O)N1CCC[C@H]1C(=O)NCc1ccccc1`, the inhibition was -0.62%.
In the case of `OC(c1ccccc1)(c1ccccc1)C1CCN(CCCOc2ccc(-c3ccsc3)cc2)CC1` it was 2.16%.
Then `Nc1ccn([C@@H]2O[C@H](C(=O)N[C@H]3CCCCNC3=O)[C@@H](O)[C@H]2O)c(=O)n1`, with 1.09%; and `CN1CCN(/N=C/c2ccc(C#N)cc2)CC1`, with 51.9% (active).
In the case of `CSc1ccc(/C=N/N2CCN(Cc3ccccc3Cl)CC2)cc1` it was -2.6%; in that of `CCOC(=O)CNC(=O)N(C)[C@H]1C[C@H]2c3[nH]c4c(-c5ccc6c(c5)OCO6)cccc4c3CCN2C(=O)[C@H]1[C@H](C)O`, -3.41%; in that of `CC(=O)c1c(C)[nH]c(C(=O)COc2ccc3c(C)cc(=O)oc3c2)c1C`, -7.65%.
`CC1CCN(C(=O)c2ncn3c2C(=O)N[C@@H](C)C3)CC1`: the inhibition is 3.49%.
Then `Cc1c(Cl)cccc1NC(=O)CCC(=O)N/N=C/c1ccco1`, with 1.69%; and `O=C(CCNC(=O)c1ccccc1)NN=Cc1ccc(Br)o1`, with 21.9% (active); and `CCCCCCCCN1C(=O)[C@@H](CC(=O)NCc2ccccc2)C[C@@]2(C(=O)OC)C1=C[C@H](C(C)(C)C)O[C@@H]2C`, with -4.58%.
In the case of `COC(=O)c1c(-c2ccc(OC)cc2)c2c(c3c4ccccc4n(S(=O)(=O)c4ccc(C)cc4)c13)C(=O)N(C)C2` it was 0.77%; in that of `N#Cc1ccc(OCCCN2CCC(C(O)(c3ccccc3)c3ccccc3)CC2)c(F)c1`, -1.37%; in that of `COc1ccc(CNS(=O)(=O)c2cc(Br)ccc2Br)cc1`, 1.49%.
With `CN1C(=O)CN2CCc3ccccc3C2c2cc(Cl)ccc21` (stereo not drawn), the inhibition is -2.81%.
For `Cc1ccc(C(=O)NCC(=O)O)cc1S(=O)(=O)N1CCCCC1`, the inhibition is 21.8% (active).
Then `COc1cc(OC)cc(C(=O)NCCSCc2ccco2)c1`, with 2.08%; and `C=CCN=C1NC(c2ccccc2)C(C(=O)OC)=C(C)N1Cc1ccc(C(F)(F)F)cc1` (stereo not drawn), with -2.66%.
In the case of `O=[N+]([O-])c1ccc(C=Nc2ccc(Cl)cc2Cl)s1` it was -1.69%; in that of `Cc1nn(Cc2ccc(Cl)cc2)c(Cl)c1/C=N/NC(=O)CNc1ccccc1F`, 4.16%; in that of `Cc1ccc(N)cc1CN1CCN(c2ncc(Cc3ccccc3)cn2)CC1`, 3.41%.
In the case of `CN(C(=O)COC(=O)c1cc(-c2ccco2)nc2ccccc12)C1CCS(=O)(=O)C1` (stereo not drawn) it was 30.6% (active); in that of `COC(=O)c1ccc(-c2c(-c3ccccc3)ncc3cc(OC)c(OC)cc23)cc1`, -0.95%.
With `COc1cccc(NC(=O)N(C)C[C@@H]2OCc3cn(nn3)CCCC(=O)N([C@@H](C)CO)C[C@H]2C)c1`, the inhibition was -4.37%.
As to `COc1ccccc1C(=O)NNC(=O)c1ccc(NC(=O)c2ccccc2)cc1`, the inhibition was 37.3% (active).
Then `Cc1cc2occ(CC(=O)NNC(=O)c3ccccc3F)c2cc1C`, with 2.71%; and `Cc1scc(C(=O)NNC(=S)NCc2ccccc2)c1C`, with 3.75%.
Then `O=S1(=O)c2ccc(Br)cc2-n2nncc2CN1Cc1cccc(Cl)c1`, with 3.21%; and `CC(=NNC(N)=O)c1ccc(Cl)c(-n2cccc2)c1`, with -1.93%.
Consider `Cc1noc(C)c1NC(=O)Nc1ccc2c(c1)C(=O)N([C@H](C)CO)C[C@H](C)[C@H](CN(C)Cc1ccncc1)OCCCC[C@@H](C)O2`, for which the inhibition was 7.13%.
In the case of `COC(=O)C1=C(C)N(Cc2cccc(C(F)(F)F)c2)C(=NCc2cccc(C(F)(F)F)c2)NC1c1ccccc1C(F)(F)F` (stereo not drawn), the inhibition was 7%.
In the case of `NC1=CC(=O)C(=O)c2cccnc21`, the inhibition was 23.6% (active).
In the case of `COCCNC(=S)N(C)[C@H]1C[C@H]2c3[nH]c4ccccc4c3CCN2C[C@H]1[C@H](C)O` it was 10.3%; in that of `Oc1ccc(/C=N/N(Cc2ccccc2)c2ccccc2)cc1`, 7.05%.
For the compound `O=C1[C@@H](c2ccccc2)[C@@H](c2ccccc2)N1c1ccccc1`, the inhibition was 4.73%.
Then `COc1ccc(C(=O)NCC[N+](C)(C)C)cc1`, with -6.67%.
Regarding `CCOc1ccccc1C(=O)N1CCC[C@@H]1C(=O)N1CCC[C@H]1C(=O)NCc1ccccc1`, the inhibition is -2.28%.
Then `O=C(N/N=C/c1cc([N+](=O)[O-])ccc1O)/C(=C\c1cccs1)NC(=O)c1ccccc1`, with 30.9% (active).
Then `Clc1cccc2c1C1CC2CCN1Cc1ccccc1` (stereo not drawn), with -2.68%; and `C[C@@H]1CN([C@H](C)CO)C(=O)CCCn2cc(nn2)CO[C@H]1CN(C)C(=O)Nc1ccc(N2CCCCC2)cc1`, with -4.6%.
Then `CCCCn1c(=S)[nH]c2cc(S(=O)(=O)N3CCCCC3)ccc21`, with 1.03%.
Take `COc1ccccc1N(CC(=O)Nc1c(C)n(C)n(-c2ccccc2)c1=O)S(=O)(=O)c1ccccc1`: the inhibition is 3.09%.
In the case of `COC(=O)Nc1nc2ccc(C(=O)C3CC3)cc2[nH]1` it was 2.68%; in that of `CCCCCCc1cc2cc(-c3nnc(-c4cccc(OC)c4)o3)c(=O)oc2cc1O`, -0.99%; in that of `CCn1c(=S)[nH]c2cc(S(=O)(=O)N3CCOCC3)ccc21`, 1.36%.
`CN(C)[C@@H]1C(=O)C(C(N)=O)=C(O)[C@@]2(O)C(=O)C3=C(O)c4c(O)ccc(Cl)c4[C@@H](O)[C@H]3C[C@@H]12`: the inhibition was 21.1% (active).
Then `CCCCNC(=S)NNC(=O)c1cc(C)on1`, with 11.9%.
In the case of `COc1ccc(-c2ccccc2C2Cc3nnccc3CN2C(=O)Nc2ccccc2)cc1` (stereo not drawn) it was -1.6%; in that of `CCOC(=O)C1=C(C(=O)OCC)C2N(Cc3ccc(C#N)cc3)c3ccccc3[C@@]23C[C@@H](C(=O)OC)N(S(=O)(=O)c2ccc(F)cc2)C3=N1` (stereo partly drawn), -0.94%.
Then `COc1ccccc1CCn1cnc(-c2ccccc2)c1C(C)C`, with 0.67%.
For `CN(C)C(=O)c1cccn(Cc2cccc(C(F)(F)F)c2)c1=O`, the inhibition was 4.33%.
Regarding `CC1(C)CC(=O)C=C(NCCN2CCNCC2)C1`, the inhibition was 5.49%.
Consider `O=C1Nc2ccccc2C1=NN=Cc1ccco1`, for which the inhibition is 4.85%.
In the case of `COC(=O)[C@]12C[C@H](CC(=O)NCc3cccc(C(F)(F)F)c3)C(=O)N(Cc3ccc4c(c3)OCO4)C1=C[C@H](COCc1ccccc1)O[C@@H]2C`, the inhibition is 0.9%.
Then `COC(=O)c1cc2c(c3c4ccccc4n(S(=O)(=O)c4cccc(C)c4)c13)C(=O)N(Cc1ccccc1)C2`, with -0.99%.
Then `CCCC1OC23CCCCC2C(C#N)(C#N)C1(C#N)C(=N)O3` (stereo not drawn), with 24.9% (active); and `O=C(C(=O)N1CCC(CNS(=O)(=O)Cc2ccccc2)CC1)c1cc2ccccc2o1`, with -2.01%; and `O=C(NNC(=O)c1cc(S(=O)(=O)N2CCCCC2)ccc1Cl)c1ccccc1O`, with 16.6%.
Then `COc1cccc2cc(C(N)=O)/c(=N\NC(=O)c3ccccc3)oc12`, with 6.06%; and `Cc1cc2nc3c(=O)[nH]c(=O)nc-3n(C[C@H](O)[C@H](O)[C@H](O)CO)c2cc1C`, with 19.9% (active); and `CN1C(=O)C2CC(O)C(SC3CC4C(=O)N(C)C(=O)C4CC3O)CC2C1=O` (stereo not drawn), with 0.12%.
As to `CC(=O)N1C[C@@H](CO)[C@@H](N(C)C(=O)C(C)(C)C)C[C@H]1c1ccccc1Br`, the inhibition was -0.47%.
Then `Cc1cccc(C(=O)Nc2ccc3c(c2)C(=O)N(CC(C)C)C3=O)c1`, with -1.41%.
Turning to `O=c1c2ccccc2c(-c2ccccc2)nn1-c1ccccn1`, the inhibition was 26.3% (active).
Then `Cc1cccc(NS(=O)(=O)c2cccc(C(=O)NNC(=O)c3ccccc3O)c2)c1`, with 16.2%.
Consider `C[C@H](O)[C@@H]1CN2CCc3ccc(-c4ccc5c(c4)OCO5)cc3[C@@H]2C[C@@H]1N(C)C(=O)C1CCCCC1`, for which the inhibition was 8.65%.

These data come from PubChem BioAssay AID651800 (The Scripps Research Institute Molecular Screening Center, 2012).
